# PubChem BioAssay (NCATS)
# Inconclusive results are not listed. Calls of active or inactive are those of the source. Unless noted, the call rests on the fitted dose curve; in most records, active means well fitted curve in the direction sought with a large enough effect; inconclusive means small, poorly fitted or top-dose-only effect, or another doubt; inactive means no such curve, though single readings can be large; an effect the other way counts as inactive or inconclusive.
# Key:
# [1] = Quantitative High-Throughput drug screen in 47 multiple myeloma cell lines against the NCATS MIPE library collection: VP6_DJ cell viability assay (AID 1919867); further: nearly all actives have a fitted effect of over 40% in size; further: potency means the concentration at half of the fitted maximal effect
# How it was run: (§1)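 Plated at 500 cells per well, myeloma lines received MIPE 4.0 compounds by pin tool. Following 48 h culture at 37 °C, CellTiter-Glo luminescence gave viability relative to DMSO and media-only controls.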
# [2] = Quantitative High-Throughput drug screen in 47 multiple myeloma cell lines against the NCATS MIPE library collection: UTMC2_PLB cell viability assay (AID 1919868); conditions: CellTiter-Glo ATP luminescence, 48 h; viability (% of DMSO control): at 45.8 µM (top of the series) unless noted; further: nearly all actives have a fitted effect of over 55% in size; further: potency means the concentration at half of the fitted maximal effect;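 on viability (% of DMSO control): 100% = DMSO-only wells and 0% = media-only wells without cells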
# How it was run: as §1
# [3] = Quantitative High-Throughput drug screen in 47 multiple myeloma cell lines against the NCATS MIPE library collection: PE2_PLB cell viability assay (AID 1919869); further: nearly all actives have a fitted effect of over 35% in size; further: potency means the concentration at half of the fitted maximal effect
# How it was run: as §1
# [4] = Quantitative High-Throughput drug screen in 47 multiple myeloma cell lines against the NCATS MIPE library collection: PCM6_Riken cell viability assay (AID 1919870); further: nearly all actives have a fitted effect of over 30% in size; further: potency means the concentration at half of the fitted maximal effect
# How it was run: as §1
# [5] = Quantitative High-Throughput drug screen in 47 multiple myeloma cell lines against the NCATS MIPE library collection: RPMI8226_ATCC cell viability assay (AID 1919871); further: nearly all actives have a fitted effect of over 30% in size; further: potency means the concentration at half of the fitted maximal effect
# How it was run: as §1
# [6] = Quantitative High-Throughput drug screen in 47 multiple myeloma cell lines against the NCATS MIPE library collection: OPM2_DSMZ cell viability assay (AID 1919872); further: nearly all actives have a fitted effect of over 30% in size; further: potency means the concentration at half of the fitted maximal effect
# How it was run: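 Steps: seed 500 cells per well; pin-transfer MIPE 4.0 library; incubate 48 h at 37C, 5% CO2, humidified; add CellTiter-Glo, 5 min room temperature; read luminescence.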
# [7] = Quantitative High-Throughput drug screen in 47 multiple myeloma cell lines against the NCATS MIPE library collection: KMS28BM_JCRB cell viability assay (AID 1919874); further: potency means the concentration at half of the fitted maximal effect; nearly all actives have a fitted effect of over 35% in size
# How it was run: as §1
# [8] = qHTS for identification of novel therapeutic agents for treatment of microphthalmiaassociated transcription factor (MiT) renal cell carcinoma (RCC) (AID 1963991; calls by dose curve; further: potency means the concentration at half of the fitted maximal effect); conditions: CellTiter-Glo, 48 h; for Potency: active = Z-AUC below -0.8 in all three lines; for z-score: stronger effect = lower value
# How it was run: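 Three TFE3-fusion RCC lines (UOK109, UOK124, UOK145), 500 cells/well in complete medium, were treated with MIPE 4.0 compounds for 48 hours at 37 C. Viability was by CellTiter-Glo luminescence, normalized to DMSO (100%) and empty wells (0%); curves fitted over 11 concentrations.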
# [9] = qHTS drug screen for cell cycle checkpoint inhibitors in PARPi-resistant BRCA-mutant ovarian cancer cell lines. (AID 1963452; calls by dose curve; further: potency means the concentration at half of the fitted maximal effect); conditions: PEO1/OlaR viability, CellTiter-Glo luminescence, 96 h; for Z-AUC: stronger effect = lower value
# How it was run: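 PEO1, PEO4 and PEO1/OlaR ovarian cancer cells, 600 per well, exposed 96 h at 37C to a dilution series. Viability read by CellTiter-Glo luminescence, normalized to DMSO and empty wells; activity summarized as Z-AUC.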
# [10] = Quantitative High-Throughput drug screen in 47 multiple myeloma cell lines against the NCATS MIPE library collection: KMS11_JCRBsus cell viability assay (AID 1919873); further: nearly all actives have a fitted effect of over 50% in size; further: potency means the concentration at half of the fitted maximal effect
# How it was run: as §1
# [11] = qHTS profiling for inhibitors of Plasmodium falciparum proliferation (AID 504749);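 further: 0% = DMSO vehicle and full inhibition = artemisinin control; nearly all actives have a fitted effect of over 60% in size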; conditions: P. falciparum in erythrocytes, SYBR Green DNA, 72 h, at 28.7 µM (top of the series)
# How it was run: (§2)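 Three-day growth assay of blood-stage parasites in erythrocytes (0.3% parasitemia, 2.5% hematocrit) at 37 C, 5% CO2, quantified by SYBR Green DNA staining after overnight detergent lysis.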
# 3D7 = assay: as above; conditions: P. falciparum in erythrocytes, SYBR Green DNA, 72 h; series mostly up to 28.7 µM
# How it was run: as §2
# 7G8 = assay: as above; conditions: P. falciparum in erythrocytes, SYBR Green DNA, 72 h; series mostly up to 28.7 µM
# How it was run: as §2
# AA1029 = assay: as above; conditions: P. falciparum in erythrocytes, SYBR Green DNA, 72 h; series mostly up to 28.7 µM
# How it was run: as §2
# AS120 = assay: as above; conditions: P. falciparum in erythrocytes, SYBR Green DNA, 72 h; series mostly up to 28.7 µM
# How it was run: as §2
# ATS189 = assay: as above; conditions: P. falciparum in erythrocytes, SYBR Green DNA, 72 h; series mostly up to 28.7 µM
# How it was run: as §2
# ATS95 = assay: as above; conditions: P. falciparum in erythrocytes, SYBR Green DNA, 72 h; series mostly up to 28.7 µM
# How it was run: as §2
# C2A = assay: as above; conditions: P. falciparum in erythrocytes, SYBR Green DNA, 72 h; series mostly up to 28.7 µM
# How it was run: as §2
# CP185 = assay: as above; conditions: P. falciparum in erythrocytes, SYBR Green DNA, 72 h; series mostly up to 28.7 µM
# How it was run: as §2
# CP191 = assay: as above; conditions: P. falciparum in erythrocytes, SYBR Green DNA, 72 h; series mostly up to 28.7 µM
# How it was run: as §2
# [12] = TFE3-RCC UOK109 viability, measured here: UOK109 Z-AUC
# [13] = TFE3-RCC viability, measured here: UOK124 Z-AUC
# [14] = TFE3-RCC viability, measured here: UOK145 Z-AUC
# [15] = measured here: PEO1 parental Z-AUC
compound,measurement,setting,value
Cc1[nH]c2ccccc2c1CCNCc1ccc(C=CC(=O)NO)cc1,Potency,[1],18.7 nM (active)
same,Potency,[2],14.8 nM (active)
same,Potency,[3],93.5 nM (active)
same,Potency,[4],66.2 nM (active)
same,Potency,[5],118 nM (active)
same,Potency,[6],93.5 nM (active)
same,Potency,[7],52.6 nM (active)
same,Potency,[8]; TFE3-RCC UOK109 viability,418 nM (active)
same,z-score,[8]; [12],-1.86
same,z-score,[8]; [13],-3.24
same,z-score,[8]; [14],-1.46
Cn1c2ccccc2c2c3c(c4c5ccccc5n(CCC#N)c4c21)CNC3=O,Potency,[1],2960 nM (active)
same,Potency,[2],2640 nM (active)
same,Potency,[3],1870 nM (active)
same,Potency,[4],1870 nM (active)
same,Potency,[5],20900 nM (active)
same,Potency,[6],11800 nM (active)
same,Z-AUC,[9],-0.442 (inactive)
same,Z-AUC,[9]; [15],-1.02
same,Z-AUC,[9]; measured here: PEO4 Z-AUC,-1.08
same,Potency,[8]; TFE3-RCC UOK109 viability,7430 nM (active)
same,z-score,[8]; [12],-0.993
same,z-score,[8]; [13],-2.34
same,z-score,[8]; [14],-1.2
O=C(CCCCCCC(=O)Nc1ccc([C@H]2O[C@@H](CSc3nc(-c4ccccc4)c(-c4ccccc4)o3)C[C@@H](c3ccc(CO)cc3)O2)cc1)NO,Potency,[1],7430 nM (active)
same,Potency,[2],8330 nM (active)
same,Potency,[3],14800 nM (active)
same,Potency,[4],13200 nM (active)
same,Potency,[5],18700 nM (active)
same,Potency,[6],20900 nM (active)
same,Potency,[7],13200 nM (active)
same,Z-AUC,[9],0.612 (inactive)
same,Z-AUC,[9]; [15],1.26
same,Z-AUC,[9]; measured here: PEO4 Z-AUC,0.641
C#Cc1cccc(Nc2ncnc3cc(OC)c(OCCCCCCC(=O)NO)cc23)c1,Potency,[1],296 nM (active)
same,Potency,[2],18.7 nM (active)
same,Potency,[3],93.5 nM (active)
same,Potency,[4],187 nM (active)
same,Potency,[5],1870 nM (active)
same,Potency,[6],1480 nM (active)
same,Potency,[7],33.2 nM (active)
same,Potency,[9],616 nM (active)
same,Z-AUC,[9]; [15],-1.22
same,Z-AUC,[9]; measured here: PEO4 Z-AUC,-1.32
COc1cc2ncnc(Nc3ccc(F)c(Cl)c3)c2cc1NC(=O)C=CCN1CCCCC1,Potency,[1],5900 nM (active)
same,Potency,[2],10500 nM (active)
same,Potency,[3],6620 nM (active)
same,Potency,[4],3320 nM (active)
same,Potency,[5],18700 nM (active)
same,Potency,[10],8330 nM (active)
same,Potency,[7],6620 nM (active)
C[C@@H]1COC(Nc2ccc3ncnc(Nc4ccc(OCc5nccs5)c(Cl)c4)c3c2)=N1,Potency,[1],3720 nM (active)
same,Potency,[2],2960 nM (active)
same,Potency,[3],4180 nM (active)
same,Potency,[4],2960 nM (active)
same,Potency,[5],33200 nM (active)
same,Potency,[10],18700 nM (active)
same,Potency,[9],13800 nM (active)
same,Z-AUC,[9]; [15],-1.34
same,Z-AUC,[9]; measured here: PEO4 Z-AUC,-1.07
O=c1[nH]c(=O)n(C2CCCO2)cc1F (stereo not drawn),Potency,[1],inactive
same,Potency,[2],inactive
same,Potency,[3],inactive
same,Potency,[4],inactive
same,Potency,[5],inactive
same,Potency,[6],inactive
same,Potency,[10],inactive
same,Z-AUC,[9],1.33 (inactive)
same,Z-AUC,[9]; [15],1.12
same,Z-AUC,[9]; measured here: PEO4 Z-AUC,0.998
same,z-score,[8]; [12],0.952
same,z-score,[8]; [13],1.45
same,z-score,[8]; [14],0.901
same,"activity, negative = inhibition",[11]; parasite line A,8.19% (inactive)
same,"activity, negative = inhibition",[11]; parasite line B,12.8% (inactive)
same,Potency,3D7,inactive
same,Potency,7G8,inactive
same,Potency,AA1029,inactive
same,Potency,AS120,inactive
same,Potency,ATS189,inactive
same,Potency,ATS95,inactive
same,Potency,C2A,inactive
same,Potency,CP185,inactive
same,Potency,CP191,inactive
CC1(C)CCC(c2ccc(Cl)cc2)=C(CN2CCN(c3ccc(C(=O)NS(=O)(=O)c4ccc(N[C@H](CCN5CCOCC5)CSc5ccccc5)c(S(=O)(=O)C(F)(F)F)c4)cc3)CC2)C1,Potency,[1],372 nM (active)
same,Potency,[2],93.5 nM (active)
same,Potency,[3],2640 nM (active)
same,Potency,[4],26.4 nM (active)
same,Potency,[5],2960 nM (active)
same,Potency,[6],18700 nM (active)
same,Potency,[7],332 nM (active)
same,Z-AUC,[9],-0.481 (inactive)
same,Z-AUC,[9]; [15],-0.554
same,Z-AUC,[9]; measured here: PEO4 Z-AUC,-1.15
O=C(Nc1cc(C(F)(F)F)cc(C(F)(F)F)c1)c1cc(Cl)ccc1O,Potency,[1],526 nM (active)
same,Potency,[2],743 nM (active)
same,Potency,[3],590 nM (active)
same,Potency,[4],1320 nM (active)
same,Potency,[5],662 nM (active)
same,Potency,[6],1320 nM (active)
same,Potency,[7],833 nM (active)
same,Potency,[9],977 nM (active)
same,Z-AUC,[9]; [15],-1.29
same,Z-AUC,[9]; measured here: PEO4 Z-AUC,-1.54
same,Potency,[8]; TFE3-RCC UOK109 viability,1180 nM (active)
same,z-score,[8]; [12],-1.74
same,z-score,[8]; [13],-1.08
same,z-score,[8]; [14],-1.95
CN(C)Cc1c(C(=O)NCCOc2ccc(C(=O)NO)cc2)oc2ccccc12,Potency,[1],148 nM (active)
same,Potency,[2],418 nM (active)
same,Potency,[3],2350 nM (active)
same,Potency,[4],935 nM (active)
same,Potency,[5],1480 nM (active)
same,Potency,[6],1050 nM (active)
same,Potency,[7],418 nM (active)
same,Z-AUC,[9],-0.744 (inactive)
same,Z-AUC,[9]; [15],-1.25
same,Z-AUC,[9]; measured here: PEO4 Z-AUC,-1.26
CC=C1NC(=O)[C@H]2CSSCCC=C[C@H](CC(=O)N[C@H](C(C)C)C(=O)N2)OC(=O)[C@H](C(C)C)NC1=O,Potency,[1],1 nM (active)
same,Potency,[2],33.2 nM (active)
same,Potency,[3],59 nM (active)
same,Potency,[4],1 nM (active)
same,Potency,[5],26.4 nM (active)
same,Potency,[10],18.7 nM (active)
same,Potency,[7],16.6 nM (active)
same,Potency,[8]; TFE3-RCC UOK109 viability,33.2 nM (active)
same,z-score,[8]; [12],-2.23
same,z-score,[8]; [13],-4.08
same,z-score,[8]; [14],-2.33
CC(C)c1cc(C(=O)N2Cc3ccc(CN4CCN(C)CC4)cc3C2)c(O)cc1O,Potency,[1],148 nM (active)
same,Potency,[2],372 nM (active)
same,Potency,[3],296 nM (active)
same,Potency,[4],935 nM (active)
same,Potency,[5],264 nM (active)
same,Potency,[6],332 nM (active)
same,Potency,[7],235 nM (active)
same,Z-AUC,[9],-1.06 (inactive)
same,Z-AUC,[9]; [15],-0.777
same,Z-AUC,[9]; measured here: PEO4 Z-AUC,-0.0282
same,Potency,[8]; TFE3-RCC UOK109 viability,418 nM (active)
same,z-score,[8]; [12],-0.923
same,z-score,[8]; [13],-0.898
same,z-score,[8]; [14],-0.85
